Assay outcomes from PubChem.
A selection: hits, their analogues and other compounds. The true share with any hit is near 7.3%.
SMN2 splice up: qHTS Assay for Enhancers of SMN2 Splice Variant Expression. HEK293 SMN2-luciferase splicing reporter, luminescence, 30-36 h. 210,000 compounds, 2.8% hits. Potency, µM (doses to about 46.1 µM), hits mostly activators; further: nearly all actives have a fitted effect of over 55% in size
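HEK293 cells carry an SMN2 minigene-luciferase reporter in which exon 7 inclusion puts luciferase in frame. Cells were seeded at 2000 cells/well, attached for 10-12 hours, then exposed to compounds for 30-36 hours at 37C before ONE-Glo luminescence.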
FLuc counter: qHTS profiling assay for firefly luciferase inhibitor/activator using purifed enzyme and Km concentrations of substrates (counterscreen for miR-21 project) | Potency, µM (top dose mostly 57.5 µM), most hits filed as inhibitors | 360,000 compounds, 6.9% hits | purified FLuc, Km substrates, luminescence inhibition | AID 588342, 2011; further: nearly all actives have a fitted effect of over 55% in size
Target sequence (P08659 whole entry, looked up): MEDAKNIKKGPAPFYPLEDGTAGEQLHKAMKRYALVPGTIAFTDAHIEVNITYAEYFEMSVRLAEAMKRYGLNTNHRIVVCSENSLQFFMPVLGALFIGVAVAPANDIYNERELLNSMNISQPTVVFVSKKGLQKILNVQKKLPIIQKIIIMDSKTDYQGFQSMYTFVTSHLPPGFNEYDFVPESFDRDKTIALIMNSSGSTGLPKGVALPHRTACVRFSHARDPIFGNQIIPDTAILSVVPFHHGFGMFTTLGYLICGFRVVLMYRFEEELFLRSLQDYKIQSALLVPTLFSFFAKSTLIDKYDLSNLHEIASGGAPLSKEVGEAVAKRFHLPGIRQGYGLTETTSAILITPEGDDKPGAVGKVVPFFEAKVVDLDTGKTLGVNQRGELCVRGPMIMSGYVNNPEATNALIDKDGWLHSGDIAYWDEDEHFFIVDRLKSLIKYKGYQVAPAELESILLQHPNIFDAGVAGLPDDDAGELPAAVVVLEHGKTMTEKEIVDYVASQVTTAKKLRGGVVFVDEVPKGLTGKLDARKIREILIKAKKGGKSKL
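Biochemical qHTS of compounds, final roughly 60 µM downward over six points, against 10 nM purified firefly luciferase using Km concentrations of substrates (10 uM D-luciferin, 10 uM ATP) in Tris acetate pH 7.5 buffer; luminescence output.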
ELG1 genotox: qHTS screen for small molecules that induce genotoxicity in human embryonic kidney (HEK293T) cells expressing luciferase-tagged ELG1; AID 504466, 2011; 330,000 compounds, 1.3% hits; HEK293T ELG1-luciferase reporter, luminescence, 16 h; Potency, µM (highest dose often 46 µM), most hits filed as activators; further: nearly all actives have a fitted effect of over 60% in size
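Reporter readout depends on ELG1 protein level, which increases with genetic stress. After 16 hr compound exposure at 37 °C, luciferase activity was quantified using ONE-Glo.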
KinaseGlo FLuc: Counterscreen for Luciferase (Kinase-Glo TM) Inhibition; Luciferin 4-monooxygenase (Photuris pensylvanica), Q27757; 200,000 compounds, 0.28% hits; Potency, µM (top dose mostly 38.3 µM), actives largely listed as inhibitors; Kinase-Glo luciferase, ATP luminescence, 8 min; further: nearly all actives have a fitted effect of over 60% in size
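Light output from Kinase-Glo luciferase with luciferin and 10 uM ATP in 50 mM imidazole pH 7.2, KCl, MgCl2, Tween 20, BSA; compound pin-delivered, 8-min ambient incubation, then luminescence read.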
NPC1 promoter act: qHTS Assay for NPC1 Promoter Activators. AID 485313, 2010. 320,000 compounds, 2.4% hits. Potency, µM (top dose mostly 9.22 µM), most hits filed as activators. Huh7 NPC1 promoter luciferase reporter, 24 h; further: nearly all actives have a fitted effect of over 60% in size
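Stable NPC1-promoter luciferase Huh7 line; cpd (DMSO) 24 h, 37 °C, 5% CO2; Amplite luciferase reagent 10 min RT; luminescence readout. qHTS format.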
Rab9 prom act: qHTS Assay for Rab9 Promoter Activators; Huh7 Rab9 promoter-luciferase reporter, luminescence, 24 h; Potency, µM (highest dose often 9.22 µM), usual class: activators; 320,000 compounds, 2.8% hits; further: nearly all actives have a fitted effect of over 60% in size
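Measured in stably transfected Huh7 cells bearing a Rab9 promoter–luciferase construct: 24 h compound treatment at 37 °C, followed by luminescence detection.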
Hits are given with their value; i = inactive; ? = inconclusive; nt = no result given; [ ] = dose if it differs, or a comment. The call rests on the fitted dose curve; in most records, active means well fitted curve in the direction sought with a large enough effect; inconclusive means small, poorly fitted or top-dose-only effect, or another doubt; inactive means no such curve, though single readings can be large; an effect the other way counts as inactive or inconclusive.

SMILES | SMN2 splice up | FLuc counter | ELG1 genotox | KinaseGlo FLuc | NPC1 promoter act | Rab9 prom act
CCCCSc1nc2c(cnn2-c2ccccc2)c(=O)n1N | 10µM | 6.75µM | ? | i | 2.82µM | 1.78µM
N#Cc1c(/N=C/C2C(=O)NC(=S)NC2=O)sc2c1CCCC2 | i | ? | i | i | i | i
NNC(N)=S | i | nt | nt | nt | nt | nt
CCOC(=O)c1ncc2[nH]c3ccc(OCc4ccccc4)cc3c2c1COC | nt | nt | nt | i | nt | nt
N#CCCn1cc(C=C2C(=O)NC(=O)NC2=O)c(-c2ccccc2)n1 | i | ? | i | i | i | i
O=C1NC(=O)N(c2ccc3c(c2)OCO3)C(=O)/C1=C/c1ccc(N2CCCCC2)o1 | i | i | i | i | i | i
C=CCc1ccc(OCCn2nnc3ccccc32)c(OC)c1 | nt | 10.7µM | 16.4µM | nt | 2.82µM | 3.98µM
O=C(Nc1ccccc1OC(=O)N1CCCCC1)N1CCCCC1 | i | i | i | i | i | i
Cc1ccc(N=Cc2c(O)n(C)c(=O)n(C)c2=O)cc1 | nt | 12µM | i | nt | i | i
CN1CCN(Cc2ccc3ccccc3c2)CC1 | nt | i | i | nt | i | i
Nc1nc(N)c(Cn2ccnc2)c(=O)[nH]1 | i[9.22 µM] | nt | nt | i[7.66 µM] | nt | nt
CC12CC[C@H]3[C@@H](CCC4(O)C[C@H](O)CCC34/C=N/NC(=O)c3ccc(O)cc3)C1(O)CCC2C1=CC(=O)OC1 (stereo not given in full) | nt | 19µM | i | nt | i | i
C[C@H](Br)CN(C[C@H](C)Br)c1ccc2c(c1)Cc1ccccc1-2 | i[9.22 µM] | nt | nt | i[7.66 µM] | nt | nt
CCOc1ccc(NC(=O)c2ccc(NC(=O)COC(=O)Cc3ccccc3)cc2)cc1 | 20µM | i | ? | i | ? | ?
COC(=O)[C@H]1C(=O)[C@H](C(=O)OC)[C@@H]2CC[C@H]1N2C | i[9.22 µM] | nt | nt | i[7.66 µM] | nt | nt
O=C(CSc1nnc(NC(=O)c2cccc(F)c2)s1)NCc1ccco1 | nt | 3.38µM | i | nt | ? | ?
COC(=O)Nc1cccc(OC(=O)Nc2cccc(C)c2)c1 | i | nt | nt | nt | nt | nt
O=C(Oc1ccc2cc(Br)ccc2c1)N1CCCCCC1 | ? | 6.75µM | 23.1µM | i | ? | 3.98µM
N#CCCCC[N+]12CN3CN(CN(C3)C1)C2 | i[9.22 µM] | nt | nt | i[7.66 µM] | nt | nt
COC(=O)c1ccc(CC(C(=O)c2ccccc2)N(C)C)cc1 (stereo not given) | nt | 15µM | ? | nt | ? | ?
CNC(=O)Oc1ccc(-c2cn3cc(Cl)ccc3n2)cc1 | 5.01µM | 1.07µM | ? | i | 0.891µM | 0.631µM
CNC(=O)Oc1cccc(-c2cn3cc(OC(=O)NC)ccc3n2)c1 | 12.6µM | 3.79µM | 20.6µM | i | 3.55µM | ?
Cc1ccc(NC(=O)OC(C)CNC(=O)Oc2cccc(C)c2)cc1 (stereo not given) | i | 23.9µM | i | i | i | i
O=C(O)C(O)(c1ccc(-c2ccccc2)cc1)c1ccc(-c2ccccc2)cc1 | i[9.22 µM] | nt | nt | i[7.66 µM] | nt | nt
Nc1cnn(-c2ccccc2)c(=O)c1Cl | nt | i | i | nt | i | i
SMILES | SMN2 splice up | FLuc counter | ELG1 genotox | KinaseGlo FLuc | NPC1 promoter act | Rab9 prom act
Cc1cc(C(=O)CS(=O)(=O)c2ccc(F)cc2)cc(C)c1OC(=O)N(C)C | i | 10.7µM | ? | ? | 3.98µM | 2.82µM
CCN(CC)c1ccc(N=Cc2c(O)n(-c3ccccc3C)c(=O)[nH]c2=O)cc1 | i | ? | i | i | i | i
Cc1noc(C(=O)Nc2sc3c(c2C#N)CCC3)c1Cl | i | 15.1µM | i | i | i | i
ClCBr | i | nt | nt | nt | nt | nt
O=C1/C(=C\c2ccc([N+](=O)[O-])cc2)N2CCC1CC2 | i | i | i | i | i | i
CC(=O)Nc1ccccc1C(=O)OCC(=O)c1ccccc1Cl | i | 9.5µM | ? | i | ? | 3.5µM
CCOC(=O)CNC(=O)CNC(=O)c1nn(-c2ccc(OC)c(Cl)c2)c(=O)c2ccccc12 | i | i | i | i | i | i
Brc1ccc(-c2csc(N3CCCCC3)n2)cc1 | nt | 9.53µM | nt | nt | i | i
CC(C)Oc1ccc(CNC(=O)Oc2ccccc2)cc1 | nt | 6.7µM | i | nt | 3.5µM | 3.2µM
Clc1ccc(C(Cl)(Cl)Cl)cc1Cl | i | nt | nt | nt | nt | nt
COC(=O)c1cn(CCOc2ccccc2)c2ccccc12 | i | ? | 20.6µM | i | i | i
Cn1c(NN=O)nc2ccccc21 | nt | 23.9µM | ? | i | i | i
Cc1nn(C(C)(C)C)c(C)c1/C=N/OC(=O)Nc1ccc(Cl)cc1 | nt | 0.0953µM | i | nt | i | i
C=CCN1C(=O)NC(=O)C(Cc2ccc(OC)c(OC)c2)C1=O (stereo not given) | i | i | i | i | i | i
NC(=O)c1cccc(-c2cccc(OC(=O)NC3CCCCC3)c2)c1 | nt | ? | i | nt | i | i
CCCOC(=O)c1cc2c(cn1)[nH]c1ccccc12 | 28.2µM | nt | nt | nt | nt | nt
CC1=NN(c2ccccc2)C(=O)C1/C=C1/C(=O)NC(=O)N(c2cccc(C)c2)C1=O (stereo not given) | i | 13.5µM | i | i | i | i
Cn1nnc2cc(NC(=O)Nc3cccc(Cl)c3)ccc21 | nt | ? | ? | nt | 2µM | 1.4µM
O=C(O)CCn1cc(C=C2C(=O)NC(=S)NC2=O)c(-c2ccccc2)n1 | i | 23.9µM | i | i | i | i
CCOc1ccccc1-n1c(O)c(C=Nc2ccc(N(CC)CC)cc2)c(=O)[nH]c1=O | i | 19µM | i | i | i | i
COc1ccc(-n2nc(C(=O)NCC(=O)N3CCC4(CC3)OCCO4)c3ccccc3c2=O)cc1Cl | nt | 1.2µM | i | nt | ? | ?
Nc1nc(=S)c2ncn([C@H]3O[C@@H](CO)[C@@H](O)[C@@H]3O)c2[nH]1 | i | nt | nt | i | nt | nt
O=C(O)c1ccc(-n2c(O)c(/C=C3\C=Nc4ccccc43)c(=O)[nH]c2=O)cc1 | nt | 19µM | i | nt | i | i
O=C1NC(=O)N(c2ccc3c(c2)OCO3)C(=O)/C1=C\c1ccc(-c2ccccc2C(=O)O)o1 | nt | 15µM | i | nt | i | i
